# Reference: PubChem BioAssay (Tox21)
# Results filed as inconclusive are left out. Where a call stands in place of a potency, no number is given. Some compounds were tested as several samples or in several runs, with calls that do not always agree. Active and inactive are the calls of the source. Calls follow the shape of the full dose curve.
# Assay: p53 small molecule agonists, cell-based qHTS assay with rat liver microsomes: qHTS cell viability counter screen (AID 1963580); also: nearly all actives have a fitted effect of over 45% in size
# Conditions: p53RE-bla HCT-116 + rat microsomes, ATP viability, 16 h; series mostly up to 66 µM
# Excerpt: National Center for Advancing Translational Sciences [NCATS]
# Division of Preclinical Innovation [DPI]
# U.S. Environmental Protection Agency [EPA]
# National Institutes of Environmental Health Sciences [NIEHS]
# National Toxicology Program [NTP]
# U.S. Food and Drug Administration [FDA]
# p53, a tumor suppressor protein, is activated following cellular insult, including DNA damage and other cellular stresses. The activation of p53 regulates cell fate by inducing DNA repair, cell cycle arrest, apoptosis, or cellular senescence. The activation of p53, therefore, is a good indicator of DNA damage and other cellular stresses. The CellSensor p53RE-bla HCT-116 cell line contains a stably integrated beta-lactamase reporter gene under control of the p53 response elements. The activation of the reporter gene under culture conditions can be detected by fluorescence intensity. This cell line was used to screen the Tox21 10K compound library in the condition of presence of rat liver microsomes and to identify agonists that activate the p53 signaling pathway after in vitro metabolic activation (Ooka et al., Archive of Toxicology 96:1975-1987, 2022). The cytotoxicity of the Tox21 compound library against the p53 RE-bla HCT-116 cell line was tested in parallel by measuring the intra cellular ATP content in the same wells.
# Tox21 Assay Protocol Summary:
# The p53RE-bla cells were dispensed at 4,000cells/3ul/well in 1536-well black-clear bottom plates. After the assay plates were incubated at 37 C, 5% CO2 incubator for 5 hours, 23 nL of compounds dissolved in DMSO, positive controls or DMSO only was transferred to the assay plate. Following compound addition, 3 uL of rat liver microsomes (Molecular Toxicology, Boone, NC) at final concentration of 0.5 mg/mL and 1uL of B-Nicotinamide adenine dinucleotide 2'-phosphate (NADPH) at final concentration of 0.5 mg/mL were transferred to the assay plate. The plates were incubated at 37 C for 16 hours. 1 uL of LiveBLAzer detection mixture was added to each well and the plates were incubated at room temperature in the dark for 2 h. Fluorescence intensity at 460 and 530 nm emission and 405 nm excitation were measured by an Envision plate reader. For cell viability readout that measures cytotoxicity, 4 ul/well of CellTiter-Glo reagent was added into the assay plates using a Flying Reagent Dispenser. After 30 min incubation at room temperature, the luminescence intensity in the plates was measured using a ViewLux plate reader.
# Potency is read from the fitted curve at half-maximal effect.
SMILES,Potency,"activity change, negative = cytotoxicity"
Cc1cccc(C#N)c1,inactive,
CCCCNC(=O)n1c(NC(=O)OC)nc2ccccc21,inactive,
O=C(Cl)CCl,inactive,
Cc1cc(Cl)ccc1OCC(=O)O,inactive,
CCC(C)(C#N)N=NC(C)(C#N)CC (stereo not given),inactive,
Clc1ccc(C2(Cn3cncn3)OCCO2)c(Cl)c1,inactive,
CN=C=S,inactive,
Nc1nc(N)nc(Cl)n1,inactive,
CCCCCCCCCCCCCCCC[n+]1ccccc1,42.7 µM (active) and inactive,
CCCCCC[n+]1ccccc1,inactive,
[P]#[In],inactive,
COP(=S)(OC)SCN1C(=O)c2ccccc2C1=O,inactive,
COC(=O)[C@@H](N)CCCN/C(N)=N/[N+](=O)[O-],inactive,
CCOc1ccc(N)cc1,inactive,
Brc1ccc(Oc2ccccc2)cc1,inactive,
Cc1ncc2n1-c1ccc(Cl)cc1C(c1ccccc1F)=NC2,inactive,
c1ccc(N=Nc2ccccc2)cc1,inactive,
CC(C)C(=O)OCC(C)(C)C(OC(=O)C(C)C)C(C)C (stereo not given),inactive,
Cc1ccc(Cl)c(O)c1,inactive,
CCOP(=O)(CN(CCO)CCO)OCC,inactive,

SMILES,Potency,"activity change, negative = cytotoxicity"
CCC(=O)OC1(c2ccccc2)CCN(C)CC1,inactive,
OCCOc1ccccc1,inactive,
CC1CC(=O)O1 (stereo not given),inactive,
CN(C)c1nc(=O)n(C2CCCCC2)c(=O)n1C,inactive,
CO[C@@H]1[C@H](OC(=O)NC(=O)CCl)CC[C@]2(CO2)[C@H]1[C@@]1(C)O[C@@H]1CC=C(C)C,,-0.0178% [at 13.5 µM] (inactive)
Nc1ccccc1Cl,inactive,
O=C(NCO)NCO,inactive,
N#Cc1ccc(Cl)cc1,inactive,
CC[N+](CC)(CC)CC,inactive,
CCCCCCC#N,inactive,
COc1ccc(N)cc1N,inactive,
ClCc1ccccc1CCl,inactive,
C=CCN=C=S,inactive,
O=C(Nc1ccc(Br)cc1)c1cc(Br)cc(Br)c1O,inactive,
CC1C=[C-]C=C1.[C-]#[O+].[C-]#[O+].[C-]#[O+].[Mn],inactive,
OC[C@@H](O)[C@H]1O[C@@H]2O[C@H](C(Cl)(Cl)Cl)O[C@@H]2[C@H]1O,inactive,
N#CC(c1ccccc1)c1ccccc1,inactive,
CCOC(=O)C(O)(c1ccc(Cl)cc1)c1ccc(Cl)cc1,inactive,
COC(=O)Nc1cccc(OC(=O)Nc2cccc(C)c2)c1,inactive,
[N-]=[N+]=[N-],inactive,
